Assay outcomes: PubChem, National Center for Advancing Translational Sciences (NCATS)
Most compounds without a hit are left out; they make up all but 12% or so of the library.
Sfp PPTase inh: inhibitors of Bacillus subtilis Sfp phosphopantetheinyl transferase. 310,000 compounds, 3.5% hits. Biochemical Sfp PPTase activity, qHTS. Potency, µM, inactives show largest response in the series, negative = inhibition, hits mostly inhibitors. Q9F4F7;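 note: the enzyme is Sfp with the accession as filed and its product quenches rhodamine fluorescence; 0% = enzyme reaction without inhibitor and -100% = no enzyme wells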
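Reaction rates are the 30-min fluorescence difference (ex 525, em 598 nm) in wells containing 15 nM Sfp, 5 uM rhodamine-CoA and 12.5 uM BHQ-2-YbbR at pH 7.6 with 10 mM MgCl2.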
JMJD2A Tudor: inhibitors of human JMJD2A Tudor domain; O75164; AlphaScreen JMJD2A-Tudor / H3K4me3 peptide binding; Potency, µM (highest dose often 114 µM), for inactives: top-dose activity change, negative = inhibition, usual class: inhibitors; 390,000 compounds, 4.4% hits; note: % is set by controls: 0 for no effect and ±100 for the full control effect; nearly all actives have a fitted effect of over 50% in size
L3MBTL1 inh: inhibitors of human L3MBTL1 | Q9Y468 | AlphaScreen L3MBTL1–H3K9me1 peptide binding | Potency, µM (top dose mostly 57.1 µM), for inactives: top-dose activity, negative = inhibition, actives largely listed as inhibitors | 230,000 compounds, 0.66% hits | AID 485360; note: % is set by controls: 0 for no effect and ±100 for the full control effect; nearly all actives have a fitted effect of over 60% in size
Target sequence (Q9Y468 whole entry, looked up): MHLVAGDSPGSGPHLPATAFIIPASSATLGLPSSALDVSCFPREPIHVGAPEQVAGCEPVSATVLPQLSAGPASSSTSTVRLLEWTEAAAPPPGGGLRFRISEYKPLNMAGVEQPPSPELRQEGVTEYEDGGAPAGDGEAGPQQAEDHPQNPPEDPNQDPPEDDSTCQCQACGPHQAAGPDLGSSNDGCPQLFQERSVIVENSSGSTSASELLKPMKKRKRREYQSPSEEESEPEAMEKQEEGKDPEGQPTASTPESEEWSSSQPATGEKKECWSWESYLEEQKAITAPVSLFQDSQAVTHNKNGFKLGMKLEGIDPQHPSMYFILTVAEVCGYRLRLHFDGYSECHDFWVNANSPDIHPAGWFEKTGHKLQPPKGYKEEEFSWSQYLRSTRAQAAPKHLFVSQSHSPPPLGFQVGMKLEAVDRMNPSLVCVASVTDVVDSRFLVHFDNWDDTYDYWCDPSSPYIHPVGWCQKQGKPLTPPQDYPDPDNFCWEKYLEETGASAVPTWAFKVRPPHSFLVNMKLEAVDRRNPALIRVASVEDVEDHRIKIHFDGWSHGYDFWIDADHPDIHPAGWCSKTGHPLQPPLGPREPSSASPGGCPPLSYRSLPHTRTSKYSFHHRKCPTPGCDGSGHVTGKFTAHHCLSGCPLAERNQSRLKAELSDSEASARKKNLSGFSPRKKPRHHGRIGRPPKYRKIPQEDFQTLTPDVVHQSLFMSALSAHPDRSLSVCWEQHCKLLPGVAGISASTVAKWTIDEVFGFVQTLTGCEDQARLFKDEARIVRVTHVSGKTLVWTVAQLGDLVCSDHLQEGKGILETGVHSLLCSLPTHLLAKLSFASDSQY
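AlphaScreen proximity signal between nickel-chelate acceptor and streptavidin donor beads (final 10 ug/mL) reports binding of 50 nM L3MBTL1 to 75 nM biotin-H3 K9me1 peptide; complex incubated with compounds 30 min at room temperature; cefsulodin titration as control.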
BAZ2B block: inhibitors of human BAZ2B bromodomain. Q9UIF8. AlphaScreen BAZ2B-H3K14Ac peptide displacement. Potency, µM (doses to about 114 µM), for the others: at the highest dose activity change, negative = inhibition, actives largely listed as inhibitors. 360,000 compounds, 4.4% hits. AID 504333; note: % is set by controls: 0 for no effect and ±100 for the full control effect; nearly all actives have a fitted effect of over 60% in size
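Multi-concentration screen (max 110 uM) measuring displacement of acetylated histone H3 peptide from BAZ2B by AlphaScreen, using 50 nM protein, 50 nM peptide and 10 ug/mL streptavidin donor plus Ni-chelate acceptor beads.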
HP1b binding inh: inhibitors of HP1-beta chromodomain binding to methylated histone tails | P83916 | AID 540317 | AlphaScreen HP1-beta / biotin-H3K9me3 peptide binding | Potency, µM (doses to about 114 µM), without a hit: at the highest dose activity change, negative = inhibition, actives largely listed as inhibitors | 390,000 compounds, 0.56% hits; note: nearly all actives have a fitted effect of over 70% in size
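HP1-beta protein (50 nM final) preincubated 30 min at room temperature with biotinylated H3(1-18)K9me3 peptide (50 nM) in PBS pH 7.4, 0.01% Tween-20, then compound added for 30 min. AlphaScreen streptavidin donor/nickel chelate acceptor beads (10 ug/mL final), 30 min dark, luminescence read.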
G9a block: G9a (human) methyltransferase inhibition | G9a H3K9 monomethylation, AlphaScreen, 2 h | Potency, µM (series often up to 102 µM), inactives show at the top dose activity, negative = inhibition, most hits filed as inhibitors | 350,000 compounds, 8.8% hits; note: % is set by controls: 0 for no effect and ±100 for the full control effect; nearly all actives have a fitted effect of over 75% in size
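Compounds were preincubated with 20 nM G9a for 15 min, after which biotinylated H3K9 peptide (500 nM) and SAM (20 uM) started a 2 h room-temperature reaction. Monomethylated product was quantified by antibody-based AlphaScreen chemiluminescence.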
An asterisk follows results filed as active; ? = inconclusive; · = no result given; [ ] = another dose, or the depositor's remark. Calls come from the whole dose curve; as a rule, active = well fitted curve in the direction sought with a large enough effect; inconclusive = small, poorly fitted or top-dose-only effect, or another doubt; inactive = no such curve, though single readings can be large; an effect the other way counts as inactive or inconclusive. Potency is the fitted concentration of half-maximal effect.

SMILES	Sfp PPTase inh	JMJD2A Tudor	L3MBTL1 inh	BAZ2B block	HP1b binding inh	G9a block
CCc1cc(CNC(=O)CC2C(=O)NCCN2Cc2c(F)cccc2Cl)on1 (stereo unspecified)	12%	-9%	-4%	-19%	-4%	11%
CCOC(=O)C1=C(C)N=c2s/c(=C/c3ccco3)c(=O)n2C1c1cccc(OC)c1 (stereo unspecified)	40µM*	?	?	10µM*	?	16µM*
CCN(CC)S(=O)(=O)c1ccc(C(=O)Nc2nnc(-c3ccco3)o2)cc1	21%	-21%	·	·	17%	-33%
Cc1cccc2nc(CSc3nc4ccccc4[nH]3)cn12	10%	-17%	5%	-16%	24%	-32%
O=C(COc1ccc(S(=O)(=O)NCc2ccccc2)cc1Cl)NCc1ccccn1	?	-13%	·	-38%	-4%	45µM*
CC1CCN(CCCN2C(=O)C3C(C(=O)Nc4ccc(Cl)cc4)C4C=CC3(O4)C2C(=O)NC2CCCCC2)CC1 (stereo unspecified)	9%	-15%	·	-3%	-11%	40µM*
CC(=Nc1cccc(C)c1)c1sc2ccccc2c1O	-5%	?	36%	-9%	27%	-22%
CC(C)N1CCN(S(=O)(=O)c2ccc3ccccc3c2)CC1	?	16µM*	-1%	?	?	·
C=CCN1C(=O)/C(=C\c2cccs2)C(C(=O)OC)=C1C	0%	?	·	40µM*	?	50µM*
Cc1ccc(NC(=O)c2cccnc2)cc1S(=O)(=O)N1CCOCC1	·	-16%	-4%	-6%	33%	50µM*
Cc1ccc(Nc2nc(-c3c(C)nc4ncccn34)cs2)cc1	50µM*	?	-13%	?	-37%	40µM*
O=c1c(N2CCN(c3cccc(C(F)(F)F)c3)CC2)csc2ccccc12	·	45µM*	·	-20%	-11%	?
Cc1cc(C)c(S(=O)(=O)NCC(c2ccc(N(C)C)cc2)N2CCOCC2)c(C)c1 (stereo unspecified)	·	50µM*	·	40µM*	?	?
COc1ccc2c(c1)CC/C(=C\C=C\c1ccccc1)C2=O	28µM*	-18%	-22%	-2%	18%	?
COc1cccc([C@@H]2Oc3ccc(OC)cc3C(=O)[C@H]2OC(=O)Nc2ccc(C)c(Br)c2)c1	-14%	·	·	·	·	·
COc1cc(/C=C2/C(=N)N3N=C(CC(=O)N4CCOCC4)SC3=NC2=O)ccc1OCc1ccc(F)cc1	8%	4.5µM*	·	-23%	10%	12%
C#CCSc1nnc(-c2ccc(OC)cc2)o1	-3%	3%	·	0%	-6%	45µM*
CCOC(=O)c1ccc(NCc2ccc3c(c2)OCO3)cc1	56µM*	8%	4%	-14%	41%	-8%[59 µM]
Cc1nn(C(C)C(=O)NCCc2cccs2)c(=O)c2nn(-c3ccccc3)c(C)c12 (stereo unspecified)	12%	-12%	·	-14%	17%[57 µM]	52%
C=CCn1c(Cc2ccccc2)n[nH]c1=S	-16%	3.5µM*	?	-5%	23%	·
O=C(Nc1cccc(S(=O)(=O)N2CCCCCC2)c1)c1ccc2ccccc2n1	-2%	-16%	-2%	-1%	26%	?
NNc1nnc2c3cc(F)ccc3n(Cc3ccccc3)c2n1	-2%	-16%	-26%	?	28%	·
COc1cc2c(cc1OC)C(Cc1ccc(O)cc1)NCC2 (stereo unspecified)	9%	-10%	0%	-1%	38%	-22%
CCN(CC)CCNC(=O)c1ccc(NC(=O)c2ccc(Cl)c(S(=O)(=O)Nc3ccccc3OC)c2)cc1	-9%	·	-5%	-28%	·	50µM*
C=CCNC(=S)NNC(=O)c1cccc(Br)c1	9%	-3%	-5%	-25%	41%	40%[59 µM]
SMILES	Sfp PPTase inh	JMJD2A Tudor	L3MBTL1 inh	BAZ2B block	HP1b binding inh	G9a block
O=C(O)c1ccc2c(c1)-c1nc3ccccc3n1C2=O	?	18µM*	·	?	4%	40µM*
O=c1c2c3c(sc2nnn1Cc1ccc(Br)cc1)CCCC3	·	15%	·	22%	46%	64%[59 µM]
CCOC(=O)c1cc2c(ccn2C)n1Cc1ccc(Cl)cc1	-12%	56µM*	-7%	50µM*	-22%	50µM*
CC(=O)NC(c1cccs1)c1cc(Cl)c2ccccc2c1O (stereo unspecified)	·	-27%	-12%	-3%	12%	3%[0.501 µM]
COC(=O)CC(NC(=S)NC(=O)c1ccccc1)c1ccc(Br)cc1 (stereo unspecified)	3%	-8%	·	-19%	25%	40µM*
CCOc1ccc(NC(=O)Nc2ccccc2SC)cc1	-11%	-8%	-2%	0%	18%	-27%
CC(=O)N1CCC[C@@]2(CCN(c3ncccn3)C2)C1	15%	·	·	·	·	0%[12.7 µM]
COc1cc([N+](=O)[O-])cc(/C=N/NC(=O)CC#N)c1O	8%	·	·	8.9µM*	·	50µM*
CCOC(=O)c1ccc(N2CSC3=C(C#N)C(c4cccs4)CC(=O)N3C2)cc1 (stereo unspecified)	11µM*	28µM*	-3%	45µM*	?	5.6µM*
Cc1cccc(C2(c3cccc(C)c3)CC2C(=O)NCC2CCCO2)c1 (stereo unspecified)	18%	79µM*	-5%	0%	13%	17%
OC(c1ccccc1)(c1ccccc1)c1ncc[nH]1	·	-4%	1%	2%	39%	-5%[2.33 µM]
COc1ccc(OCCOCCN2CCN(C)CC2)cc1	?	18µM*	-3%	50µM*	?	22µM*
Cc1ccc2c(c1)nnn2C1CCN(S(=O)(=O)c2ccc(C(=O)O)cc2)CC1	-4%	-3%	12%	-6%	20%	·
CCc1c(C)sc(NC(=O)c2cc(-c3cc(OC)ccc3OC)on2)c1C#N	23%	-17%	-1%	-23%	24%	-29%
COc1ccc2cc1Oc1ccc(cc1)CC1c3cc(c(OC)cc3CCN1C)Oc1c(OC)c(OC)cc3c1C(C2)N(C)CC3 (stereo unspecified)	-22%	·	·	·	·	-8%[2.33 µM]
